Max response, Potency and outcome data for 17 compounds are collected here from PubChem BioAssay (NCATS).

The subject of one test is CRL-7250. The test is described as follows: Cytotoxic Profiling of Annotated Libraries Using Quantitative High-Throughput Screening (AID 1296008). Also: nearly all actives have a fitted effect of over 60% in size. Also: potency is read from the fitted curve at half-maximal effect. As to Max response: % is scaled to controls: 0 for no effect and ±100 for the full control effect. As to conditions: Five cell lines viability, CellTiter-Glo ATP luminescence, 48-72 h; max response: hits give low values. The gist of the method:
(§1)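 Compounds were pin-transferred onto cells and incubated 48 or 72 hr at 37 degree Celsius, 95% humidity. CellTiter-Glo was added, plates sat 10 min at room temperature, then ATP-coupled luminescence was imaged as the viability read-out.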
(Cellular ATP, detected with luciferase, serves as a proxy for viable cell number.)

A further test concerns KB-3-1. The test is described as above. As to conditions: Five cell lines viability, CellTiter-Glo ATP luminescence, 48-72 h; max response: hits give low values. The gist of the method:
as §1

The test system of test [1] is NIH3T3. The test is described as above. As to conditions: Five cell lines viability, CellTiter-Glo ATP luminescence, 48-72 h; max response: hits give low values. The gist of the method:
as §1

Another test has as its system CAOV3. The test is described as follows: Primary qHTS to identify gynecologic anti-cancer compounds using libraries of approved drugs and bioactive compounds (AID 1345084). Also: nearly all actives have a fitted effect of over 55% in size. Also: potency is read from the fitted curve at half-maximal effect. Particulars: Gynecologic cancer cell panel viability, ATPlite luminescence, 48 h; series mostly up to 57.5 µM. The method in brief:
(§2)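 Five-point cytotoxicity, 48 h drug exposure at 37 C, 5% CO2, on cells seeded 16 h beforehand. ATP content read by ATPlite luminescence.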
On the technique in general: Quantitative high-throughput screening tests each substance at several concentrations.

In the next test the test system is Es-2. Described as above. Particulars: Gynecologic cancer cell panel viability, ATPlite luminescence, 48 h; series mostly up to 57.5 µM. The gist of the method:
as §2

For another test, the system named is HeLa. The description is as above. Particulars: Gynecologic cancer cell panel viability, ATPlite luminescence, 48 h; series mostly up to 57.5 µM. The method in brief: as §2
The test system of the next test is Hek293T. The test is described as above. Particulars: Gynecologic cancer cell panel viability, ATPlite luminescence, 48 h, control line for the selectivity index; series mostly up to 57.5 µM. The gist of the method: as §2
Another test relates to JEG-3. Described as above. Particulars: Gynecologic cancer cell panel viability, ATPlite luminescence, 48 h; series mostly up to 57.5 µM. The gist of the method:
as §2

The next test concerns OV90. The description is as above. Particulars: Gynecologic cancer cell panel viability, ATPlite luminescence, 48 h; series mostly up to 57.5 µM. The method in brief: as §2
The test system of the next test is PA-1. The description is as above. As to conditions: Gynecologic cancer cell panel viability, ATPlite luminescence, 48 h; series mostly up to 57.5 µM. The method in brief: as §2
The next test relates to C33A. The test is described as above. Particulars: Gynecologic cancer cell panel viability, ATPlite luminescence, 48 h; series mostly up to 57.5 µM. The gist of the method: as §2
A further test relates to CASKI. The test is described as above. As to conditions: Gynecologic cancer cell panel viability, ATPlite luminescence, 48 h; series mostly up to 57.5 µM. The gist of the method:
as §2

The next test deals with HEK293. The test is described as follows: Cytotoxic Profiling of Annotated Libraries Using Quantitative High-Throughput Screening (AID 1296008). Also: nearly all actives have a fitted effect of over 60% in size. Also: potency is read from the fitted curve at half-maximal effect. As to Max response: % is scaled to controls: 0 for no effect and ±100 for the full control effect. As to conditions: Five cell lines viability, CellTiter-Glo ATP luminescence, 48-72 h; max response: hits give low values. The method in brief: as §1
The next test deals with HaCat. The test is described as above. As to conditions: Five cell lines viability, CellTiter-Glo ATP luminescence, 48-72 h; max response: hits give low values. The gist of the method: as §1
The subject of test [2] is NIH3T3. The test is described as follows: qHTS assay to identify novel small-molecules to repurpose for Merkel cell carcinoma treatment (AID 1296009). Also: nearly all actives have a fitted effect of over 60% in size. As to conditions: MCC and control cell lines, CellTiter-Glo viability, 72 h; series mostly up to 44.8 µM. The gist of the method:
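Luminescence from CellTiter-Glo, read 10 min after addition at room temperature, reported viability following a 72 hr, 37 degree celsius treatment with NPC or MIPE compounds in titration; values normalized to plate controls.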

The structures appear in SMILES notation. Where “and” joins values, the source holds several entries; their conditions need not be identical. Equal values may be shown once. Results filed as inconclusive are left out. Unmarked numbers belong to inactive results. Calls of active or inactive are those of the source. Calls follow the shape of the dose curve; as a rule, active = well fitted curve in the direction sought with a large enough effect; inconclusive = small, poorly fitted or top-dose-only effect, or another doubt; inactive = no such curve, though single readings can be large; an effect the other way counts as inactive or inconclusive.

Regarding `C/C=C/C=C/C=C/C(=O)O[C@@H]1C=C2COC(=O)[C@]2(O)[C@@]2(C)CCCC(C)(C)[C@H]12`, the max response in the test with CRL-7250 was -25.9%; with KB-3-1, -0.753%; in the test with NIH3T3 [1], -4.92%. The Potency entry in the test on CAOV3, in the test with Es-2, in the test on HeLa, in the test with Hek293T, in the test on JEG-3 and in the test with OV90 was “inactive” each time. Moreover, the Potency result in the test on PA-1 is “inactive”.
Take `COc1ccc(CCCN2CCC(COC(c3ccccc3)c3ccccc3)CC2)cc1`: the max response with CRL-7250 was -2.98%. In addition, the Potency entry in the test with C33A, with CAOV3, in the test on CASKI, with Es-2, with HeLa and in the test on Hek293T was “inactive” throughout. Also, the Potency entry in the test with JEG-3, in the test with OV90 and with PA-1 was “inactive” throughout.
`CS(=O)(=O)Nc1ccc2oc3c(OC(F)F)ccc(C(=O)Nc4c(Cl)cncc4Cl)c3c2c1`: the results for the max response in the test with CRL-7250 and with NIH3T3 [1] were -13.5% and -9.63%, respectively. The Potency entry in the test with C33A, in the test on CAOV3, with CASKI, with Es-2, with Hek293T and in the test on JEG-3 was “inactive” each time. The Potency entry in the test on OV90 and with PA-1 was “inactive” throughout.
`CC(=O)O[C@H]1[C@H](O)C[C@@]2(C)C(CC[C@]3(C)C2CC=C2C4CC(C)(C)CC[C@]4(C(=O)O)CC[C@]23C)C1(C)C` (stereo not given in full): the max response was -14.7% in the test on CRL-7250, -19.6% in the test with KB-3-1 and -15.2% in the test on NIH3T3 [1]. Moreover, the Potency entry in the test on OV90 was “inactive”.
As to `CC1(C)SCCN(S(=O)(=O)c2ccc(Oc3ccncc3)cc2)[C@H]1C(=O)NO`, the max response in the test on CRL-7250 was -1.93%; in the test on KB-3-1, -10.1%; with NIH3T3 [1] it was 2.44%. Further, the Potency entry in the test with C33A, with CAOV3, in the test with Es-2, in the test with HeLa, in the test with Hek293T and with JEG-3 was “inactive” each time. Further, the Potency result in the test on OV90 and in the test on PA-1 was “inactive” each time.
Regarding `Cn1cc(-c2ccc3c(c2)CCN3C(=O)Cc2cccc(C(F)(F)F)c2)c2c(N)ncnc21`, the Potency in the test with CRL-7250 was 16.4 µM (active). For the same compound, the max response with NIH3T3 [1] was -21.2%. The Potency result with C33A, in the test on CAOV3, in the test with CASKI, in the test with Es-2, in the test with HeLa and in the test on Hek293T was “inactive” in each case. Moreover, the Potency entry in the test with JEG-3, with OV90 and in the test with PA-1 was “inactive” each time.
Consider `COc1ccnc(CS(=O)c2nc3cc(OC(F)F)ccc3[nH]2)c1OC` (stereo not given), for which the max response was -13.2% with CRL-7250; -2.25% and -1.6% in the test with KB-3-1. Further, the Potency entry in the test with C33A, in the test with CAOV3, in the test on CASKI, with Es-2, in the test on HeLa and in the test on Hek293T was “inactive” throughout. Also, the Potency entry in the test on JEG-3, in the test on OV90 and with PA-1 was “inactive” each time.
For `C[C@@H]1COCCN1c1cc(=O)n2c(n1)N(Cc1cncc(Cl)c1)[C@H](C(F)(F)F)CC2`, the Potency in the test with HEK293 was 4.17 µM (active). Further, the max response in the test with HaCat is -6.64%.
Consider `Cc1c(NC(=O)OCC2COCCN2)cn2ncnc(Nc3ccc4c(cnn4Cc4cccc(F)c4)c3)c12` (stereo not given), for which the max response was -30.6% in the test with CRL-7250 and -18.9% in the test with KB-3-1. Further, the Potency result with CAOV3, in the test on Es-2, in the test on HeLa, in the test with Hek293T and in the test on OV90 was “inactive” in each case.
As to `NC(=O)c1cnc(N[C@@H]2CCCC[C@@H]2N)nc1Nc1cccc(-n2nccn2)c1`, the Potency in the test on HEK293 is 11.7 µM (active); in the test on HaCat, 13.2 µM (active); in the test with NIH3T3 [1], 23.4 µM (active).
For `CCCSc1nc(N[C@@H]2C[C@H]2c2ccc(F)c(F)c2)c2nnn([C@@H]3C[C@H](OCCO)[C@@H](O)[C@H]3O)c2n1`, in the test with CRL-7250, the result was inactive. Further, the max response was -26.6% with KB-3-1 and -24.3% in the test with NIH3T3 [1]. The Potency entry in the test on C33A, in the test on CAOV3, in the test with Es-2, with HeLa, in the test with Hek293T and with JEG-3 was “inactive” in each case. Further, the Potency result in the test on OV90 and with PA-1 was “inactive” in each case.
In the case of `CC(C)n1nc(C#Cc2ccccc2)c2c(N)ncnc21`, the Potency with CRL-7250 is 16.4 µM (active); with NIH3T3 [1], 11.6 µM (active). Moreover, the Potency result with CASKI, in the test with Es-2, with HeLa, in the test on Hek293T, with OV90 and in the test on PA-1 was “inactive” in each case.
For the compound `Cc1cc(F)ccc1[C@H]1C[C@@H](N2CCN3C(=O)CC[C@H]3C2)CCN1C(=O)N(C)[C@H](C)c1cc(C(F)(F)F)cc(C(F)(F)F)c1`, the max response with CRL-7250 was 2.7%. Also, the compound was classed as inactive in the test with NIH3T3 [1]. Moreover, the Potency entry in the test on NIH3T3 [2], in the test with C33A, in the test with CAOV3, with CASKI, with Es-2 and in the test with HeLa was “inactive” in each case. Besides, the Potency result in the test with JEG-3, in the test with OV90 and in the test on PA-1 was “inactive” each time.
Take `CC(C)c1ccc(NC(=O)c2cccs2)c(-c2nc3ccccc3[nH]c2=O)c1`: the max response in the test with CRL-7250 is 4.02%; in the test with NIH3T3 [1], 0.611%. Moreover, the Potency result in the test on C33A, in the test with CAOV3, in the test on Es-2, in the test on HeLa, in the test with Hek293T and in the test on JEG-3 was “inactive” throughout. Besides, the Potency result in the test on OV90 and in the test with PA-1 was “inactive” throughout.
With `C=C(C)C1CC(O)C(C)C12CC(O)C1(C)OC1C2O` (stereo not given), the Potency in the test on CRL-7250 is 2.59 µM (active); in the test with C33A, 11.2 µM (active); in the test on CASKI it was 12.6 µM (active); in the test on Es-2, 8.91 µM (active); in the test with HeLa, 14.1 µM (active); with JEG-3 it was 28.2 µM (active). The Potency was 7.08 µM (active) in the test on OV90 and 8.91 µM (active) in the test on PA-1. Besides, in the test with NIH3T3 [1], the max response was -26.2%.
Consider `COc1ccccc1N1CCN(c2ncnc3n[nH]c(Br)c23)CC1`, for which the max response with CRL-7250 was -14.5%. Moreover, the result with NIH3T3 [1] was inactive. Also, the Potency result in the test with NIH3T3 [2], with C33A, in the test with CAOV3, with CASKI, in the test on Es-2 and in the test on Hek293T was “inactive” throughout. Moreover, the Potency result in the test with JEG-3, with OV90 and with PA-1 was “inactive” throughout.
For the compound `COc1ccc([C@H]2Cc3cccc(O)c3C(=O)O2)cc1OC`, the max response in the test on CRL-7250 is -21.6%; with KB-3-1, 2.52%. For the same compound, the Potency result in the test with C33A, in the test with CAOV3, in the test with CASKI, in the test on Es-2, in the test with HeLa and in the test with Hek293T was “inactive” each time. Moreover, the Potency entry in the test on JEG-3, in the test with OV90 and in the test with PA-1 was “inactive” each time.
